Hits are enriched below; roughly 17% of the tested compounds scored in any of these assays.
DT40 TDP1 no CPT: qHTS for Inhibitors of human tyrosyl-DNA phosphodiesterase 1 (TDP1): qHTS in cells in absence of CPT | DT40 Tdp1-/- hTDP1 cells, no CPT, ATP luminescence, 48 h | Potency, µM (doses to about 46.2 µM), for the others: at the top dose activity change, negative = growth inhibition, usual class: inhibitors | 15% of 420,000 active | AID 686978, 2013; also: % is scaled to controls: 0 for no effect and ±100 for the full control effect; nearly all actives have a fitted effect of over 55% in size
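Compound effects on proliferation are scored in DT40 Tdp1-/-;hTDP1 cells in the absence of CPT. ATP levels (CellTiter-Glo luminescence) are recorded after a ≥48 hr, 37 °C incubation.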
HT1080-NT tox: qHTS for induction of synthetic lethality in tumor cells producing 2HG: qHTS for the HT-1080-NT fibrosarcoma cell line; HT-1080-NT fibrosarcoma viability, CellTiter-Glo ATP luminescence, 48 h; AID 686970, 2013; Potency, µM (series often up to 46.1 µM), inactives show top-dose activity, negative = less viability, actives largely listed as cytotoxic; 1.6% of 360,000 active;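 also: NT is the 2HG producing partner of a matched IDH1 knockdown line; 0% = DMSO-treated cells and -100% = media-only wells without cells; nearly all actives have a fitted effect of over 55% in size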
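Luminescent CellTiter-Glo readout after 48 hours of compound exposure at 37 degrees C defined viability of HT-1080-NT cells. Activity was normalized to DMSO wells and cell-free media wells; concentration-response curves were fitted and assigned curve classes.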
HT1080 IDH1KD tx: qHTS for induction of synthetic lethality in tumor cells producing 2HG: qHTS for the HT-1080-IDH1KD cell line. HT-1080 IDH1 knockdown viability, ATP luminescence, 48 h. Potency, µM (highest dose often 46.1 µM), without a hit: top-dose activity, negative = toxicity, actives largely listed as cytotoxic. 2% of 360,000 active. AID 686971, 2013;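 also: 0% = DMSO wells and -100% = cell-free medium wells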
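After a 2 h attachment period, IDH1KD HT-1080 cells took pin-transferred compound for 48 h at 37 °C; ATP-based luminescence after 10 min room-temperature reagent incubation reported viability.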
DT40 TDP1 CPT: qHTS for Inhibitors of human tyrosyl-DNA phosphodiesterase 1 (TDP1): qHTS in cells in presence of CPT. 12% of 420,000 active. Potency, µM (highest dose often 46.2 µM), inactives show top-dose activity change, negative = growth inhibition, most hits filed as inhibitors. chicken DT40 Tdp1-/-;hTDP1 cells + 20 nM CPT, ATP luminescence, 48 h. AID 686979, 2013; also: % is scaled to controls: 0 for no effect and ±100 for the full control effect; nearly all actives have a fitted effect of over 55% in size
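Cell growth measured by CellTiter-Glo luminescence after a minimum 48 h, 37 C compound exposure with 20 nM CPT in Tdp1-knockout DT40 cells stably expressing hTDP1, seeded 400/well; qHTS titration format.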
HepG2 tox: qHTS for Inhibitors of TGF-b: Cytotox Counterscreen; HepG2 CAGA-GFP viability, ATP luminescence, 18 h; Potency, µM (doses to about 46.1 µM), for inactives: at the top dose activity change, negative = cytotoxicity, most hits filed as cytotoxic; 0.76% of 410,000 active; AID 588856, 2011
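CellTiter-Glo luminescence gave cytotoxicity after 18 hours at 37 degrees C. The cells were HepG2 CAGA-GFP in 1% FBS DMEM, stimulated with 500 pg/mL TGF-beta after compound addition. %Activity was normalised to no-cell wells (complete cell-killing) and DMSO (no toxicity), and curves were fitted and classified.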
TGFb inhibitor: qHTS for Inhibitors of TGF-b | HepG2 CAGA-GFP TGF-b/SMAD3 reporter, GFP fluorescence, 18 h; TGF-beta stimulated, 500 pg/mL final | Potency, µM (doses to about 46.1 µM), for the others: top-dose activity, negative = inhibition, usual class: inhibitors | 1.2% of 410,000 active | AID 588855, 2011; also: % is scaled to controls: 0 for no effect and ±100 for the full control effect; nearly all actives have a fitted effect of over 65% in size
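TGF-beta reporter screen: HEPG2 CAGA-GFP, 1% FBS, 500 pg/mL TGF-beta final, 18 h; per-cell GFP summed per well; curves fitted and categorized by class.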
The depositor's hits bear a star; ? = inconclusive; . = no result shown; ! = not active in a repeat; [ ] = dose if it differs, or a comment. Calls follow the shape of the dose curve; as a rule, active = well fitted curve in the direction sought with a large enough effect; inconclusive = small, poorly fitted or top-dose-only effect, or another doubt; inactive = no such curve, though single readings can be large; an effect the other way counts as inactive or inconclusive. Potency is read from the fitted curve at half-maximal effect.

SMILES	DT40 TDP1 no CPT	HT1080-NT tox	HT1080 IDH1KD tx	DT40 TDP1 CPT	HepG2 tox	TGFb inhibitor
CCCC(=O)Oc1ccccc1C1SCc2cc(C)c(C)cc2CS1	25.9µM*	-15.5%	?	18.4µM*	-5.6%	-3.0%
O=C(Cn1cnc([N+](=O)[O-])n1)NCCO	-9.7%	2.6%	9.6%	15.1%	0.9%	20.9%
CCC(C)Nc1cc(C)c(C#N)c2nc3ccccc3n12 (stereo not drawn)	?	-11.6%	-22.0%	-21.3%	1.2%	0.0%
Cn1ncc2c(Nc3cccc(Cl)c3)nc(Nc3cccc(Cl)c3)nc21	11.6µM*	14.6µM*	20.6µM*	16.4µM*	22.4µM*	?
Cc1ccc2oc(=O)c3cnn(CC(=O)N4CCN(c5ccc(F)cc5)CC4)c3c2c1	-12.6%	.	.	2.0%	40.7%	60.9%
Cn1nccc1C(=O)Nc1ccn(C23CC4CC(CC(C4)C2)C3)n1	14.6µM*	-4.8%	-16.9%	20.6µM*	7.2%	1.8%
COc1ccc(C2c3[nH]c4ccccc4c3CCN2C(=O)c2cc3ncccn3n2)c(F)c1 (stereo not drawn)	20.6µM*	-27.3%	?	-0.3%	0.0%	0.0%
CC(=O)Nc1ccc(C(=O)NCC2(N3CCCCC3)CCCCC2)cc1	-21.3%	-3.7%	1.1%	?	-1.7%	8.9%
CCc1c(-c2n[nH]c(=S)n2Cc2ccccc2)csc1C	4.61µM*	-22.3%	-18.3%	5.8µM*	-3.9%	-2.5%
CCOc1ccc(S(=O)(=O)NCc2ccncc2)cc1	0.517µM*	-16.3%	-17.7%	0.461µM*	1.5%	?
Cn1cnc(S(=O)(=O)N2CCCC(C(=O)NCc3ccc(F)cc3)C2)c1 (stereo not drawn)	-7.3%	.	.	12.0%	-1.8%	1.3%
Cc1n[nH]c(C)c1N1C(=O)c2cccc3c(N4CCCCCC4)ccc(c23)C1=O	23.1µM*	-14.1%	-19.0%	?	-35.8%	474.2%
COc1cccc(C(=O)NC2CCCc3ccccc32)c1OC (stereo not drawn)	23.1µM*	-12.3%	-7.3%	?	-52.5%	0.2%
O=C1OC(Cc2ccccc2)(c2ccccc2)c2ccccc21 (stereo not drawn)	?	-5.9%	1.9%	-26.2%	-13.5%	-3.5%
Nc1ccc(-c2nc3ccc([N+](=O)[O-])cc3[nH]2)cc1	?	1.1%	-1.6%	?	0.5%	5.2%
COc1cc2c(=O)c(C(=O)c3ccc(F)cc3)cn(Cc3cccc(F)c3)c2cc1OC	16.4µM*	.	.	20.6µM*	-0.4%	-19.2%
Cc1[nH]n(-c2ccccc2)c(=O)c1C(C[N+](=O)[O-])c1ccc(Cl)cc1 (stereo not drawn)	4.11µM*	?	-21.9%	3.26µM*	-9.7%	-21.7%
COc1ccc(C(=O)N2CCN(c3cccc(Cl)c3)CC2)c(OC)c1	11.6µM*	14.6µM*	?	16.4µM*	4.1%	-8.9%
N#CC1(NC(=O)CN2C(=O)NC3(CCCCCC3)C2=O)CCCCC1	4.8%	4.7%	4.5%	-5.9%	1.7%	-1.5%
CN(C)CCN(C(=O)c1ccc(C(=O)c2ccccc2)cc1)c1nc2cc3c(cc2s1)OCO3	?	-7.2%	-5.9%	-20.4%	-25.6%	0.0%
COc1cccc(CNC(=O)CCCN2C(=O)CSc3c2c(C)nn3-c2ccccc2)c1	?	.	.	?	-5.6%	-59.3%
CCSc1nnc(NC(=O)C2Cc3ccccc3CN2S(=O)(=O)CC)s1 (stereo not drawn)	16.4µM*	-8.2%	-17.3%	?	-37.7%	-7.9%
CCOC(=O)C1CCN(C(=O)c2ccccc2)c2scc(-c3ccccc3)c2C1=O (stereo not drawn)	?	-1.0%	-23.6%	?	-26.3%	1.4%
COc1ccccc1C(=O)Nc1nc2ccccc2s1	10.3µM*	25.9µM*	20.6µM*	16.4µM*	11.2µM*	-21.4%
CN(C)C(=O)C(OC(=O)c1ccc2c(c1)CCCC2)c1ccccc1 (stereo not drawn)	20.6µM*	-3.2%	-6.4%	?	-0.9%	0.3%
SMILES	DT40 TDP1 no CPT	HT1080-NT tox	HT1080 IDH1KD tx	DT40 TDP1 CPT	HepG2 tox	TGFb inhibitor
COc1cccc(C2c3c(-c4ccccc4O)n[nH]c3C(=O)N2Cc2cccnc2)c1 (stereo not drawn)	?	.	.	?	-5.7%	7.6%
O=C(C1CCC1)N1CCN(S(=O)(=O)c2ccc(F)cc2)CC1	-24.6%	-0.1%	3.3%	-27.3%	-45.5%	-23.6%
Cc1cc(C(=O)Nc2cccc(-c3nc(CNC(=O)c4cc5ccccc5[nH]4)c(C)o3)c2)c(C)o1	-13.2%	.	.	24.2%	.	.
COc1ccc(-c2cc(C(F)(F)F)nc(SCC(=O)N(C)Cc3cn(C)nc3C)n2)cc1OC	11.6µM*	-0.7%	0.9%	18.4µM*	4.4%	-6.4%
CCCC1CC(=O)NC1(C(=O)OCC)C(=O)OCC (stereo not drawn)	-0.1%	8.4%	13.4%	7.8%	-5.9%	-2.6%
COCCNC(=O)c1cc2nc(-c3ccc(F)cc3)cc(C(F)(F)F)n2n1	7.8%	?	?	1.5%	2.8%	30.1%
CC(=O)Nc1ccc(C2NC(=O)CCC2[N+](=O)[O-])cc1 (stereo not drawn)	4.1%	7.5%	5.5%	12.6%	6.9%	0.1%
Cn1c2c(c(=O)n(C)c1=O)C(c1ccccc1Cl)C(C#N)=C(N)O2 (stereo not drawn)	-12.2%	1.4%	1.6%	-17.1%	-25.1%	-0.2%
CNC(=S)N/N=C(\C)c1ccc(Cl)c(Cl)c1	5.17µM*	-2.7%	-2.7%	4.11µM*	-0.9%	-14.1%
COc1ccc(OC)c(NC(=O)c2nc(S(=O)(=O)Cc3ccccc3F)ncc2Cl)c1	0.631µM*	.	.	1µM*	3.16µM*	?
CCN1C(=O)C(F)(CC)C(=O)c2ccccc21 (stereo not drawn)	-0.6%	6.6%	5.9%	6.9%	-0.7%	-0.8%
Cc1sc2ncnc(N3CCC(C(=O)Nc4nnc(CC(C)C)s4)CC3)c2c1C	23.1µM*	5.5%	1.3%	?	9.9%	-9.5%
C=CCN(CC(O)c1cccc([N+](=O)[O-])c1)C(C)CCc1ccccc1 (stereo not drawn)	20.6µM*	-13.1%	?	?	-19.5%	-27.9%
CCN1CCN(Cc2ccc(NC(=O)c3ccc(C)c(NC(=O)C(=O)c4c[nH]c5ccccc45)c3)cc2C(F)(F)F)CC1	2.59µM*	16.4µM*	14.6µM*	2.59µM*	15.8µM*!	17.8µM*
CC1CCN(C2=C(NS(=O)(=O)c3ccccc3)C(=O)c3ccccc3C2=O)CC1	?	-26.8%	?	?	-39.2%	?

Assay outcomes from PubChem.
